HCV inhibitor – qHTS Assay for Inhibitors of Hepatitis C Virus (HCV) | 340,000 compounds, 3.4% hits | AID 651820, 2012 | Potency, µM (series often up to 41.8 µM), for the others: at the highest dose activity change, negative = inhibition, most hits filed as inhibitors | Huh7.5.1 HCVcc-Cre infection, luciferase reporter, 44 h; further: potency means the concentration at half of the fitted maximal effect
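Whole-lifecycle infectious HCVcc-Cre system; cells 1,000/well, compound then virus (~0.5 moi) added 4 h after plating, 44 h culture. Luciferase read 15 sec following 15 min substrate incubation, room temp.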
HCMV inh – qHTS Assay for inhibitors of the human cytomegalovirus (HCMV); activity change, negative = inhibition, % at 57.5 µM; HFF cells, HCMV-luciferase reporter, 72 h; active compounds read low; AID 1259415, 2018; 410,000 compounds, 4.5% hits; in the data active means activity change below about -60%; inconclusive means no clear call, values can overlap the other calls; inactive means above about -39%
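HFF cells seeded 16 h at 37C, treated with compounds, infected with luciferase-reporter HCMV at MOI 1 PFU/cell; luciferase read at 72 h post infection, normalized to buffer-only and Salinomycin controls.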
FMDV antiviral – High Throughput Screening for Foot and Mouth Disease Virus Antivirals; FMDV antiviral cell-based qHTS; Potency, µM (titrated, usually from 57.9 µM), for inactives: top-dose activity change, negative = inhibition, most hits filed as inhibitors; 410,000 compounds, 1.2% hits; calls by dose curve; tested in HEK293T cells; further: read-out not given here; potency means the concentration at half of the fitted maximal effect; nearly all actives have a fitted effect of over 45% in size
AmpC inh no detg – qHTS Inhibitors of AmpC Beta-Lactamase (assay without detergent); P00811; AmpC nitrocefin hydrolysis, absorbance 480 nm, 0.0001% Triton; Potency, µM (titrated, usually from 57.1 µM), inactives show at the top dose activity change, negative = inhibition, hits mostly inhibitors; 330,000 compounds, 0.52% hits;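 further: potency means the concentration at half of the fitted maximal effect; plate controls were no compound for no effect and no enzyme for full effect; nearly all actives have a fitted effect of over 20% in size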
Target sequence (P00811 whole entry, looked up): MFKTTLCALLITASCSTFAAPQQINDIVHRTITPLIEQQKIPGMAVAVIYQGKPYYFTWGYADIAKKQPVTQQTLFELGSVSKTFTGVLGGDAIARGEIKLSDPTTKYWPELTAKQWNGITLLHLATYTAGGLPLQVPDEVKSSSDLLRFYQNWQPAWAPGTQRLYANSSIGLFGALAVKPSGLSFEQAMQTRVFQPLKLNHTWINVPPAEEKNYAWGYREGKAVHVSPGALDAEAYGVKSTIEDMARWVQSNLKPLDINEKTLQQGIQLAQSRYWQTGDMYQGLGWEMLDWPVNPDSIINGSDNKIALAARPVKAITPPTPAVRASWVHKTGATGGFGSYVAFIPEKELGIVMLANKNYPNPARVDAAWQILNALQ
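20 mM phosphate pH 7.0 + 0.01% (detergent screen) or 0.0001% Triton X-100; 5.3 nM AmpC reagent; cpd preinc 15 min RT; nitrocefin (800 uM stock) to start; A480 q20 s × 4 min; Activity was normalised to no-enzyme and no-compound control wells.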
AmpC inh detg – qHTS Inhibitors of AmpC Beta-Lactamase (assay with detergent). 370,000 compounds, 0.041% hits. Potency, µM (top dose mostly 114 µM), inactives show top-dose activity change, negative = inhibition, most hits filed as inhibitors. AmpC hydrolysis of nitrocefin, absorbance 480 nm, 0.01% Triton;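 further: potency means the concentration at half of the fitted maximal effect; 0% = no-compound wells and -100% = no-enzyme wells; nearly all actives have a fitted effect of over 25% in size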
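20 mM phosphate pH 7.0 + 0.01% (detergent screen) or 0.0001% Triton X-100; 5.3 nM AmpC reagent; cpd preinc 15 min RT; nitrocefin (800 uM stock) to start; A480 q20 s × 4 min; Activity was normalised to no-enzyme and no-compound control wells.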
Starred values were filed as active, the others as inactive; ? = inconclusive; / = not tested or not shown. Hits are enriched below; roughly 7.3% of the tested compounds scored in any of these assays. Unless noted, the call rests on the fitted dose curve; in most records, active means well fitted curve in the direction sought with a large enough effect; inconclusive means small, poorly fitted or top-dose-only effect, or another doubt; inactive means no such curve, though single readings can be large; an effect the other way counts as inactive or inconclusive. Unless noted, on the % scale 0 is the no-effect control and ±100 the full control effect.

SMILES	HCV inhibitor	HCMV inh	FMDV antiviral	AmpC inh no detg	AmpC inh detg
CCCn1c(Nc2nc3ccccc3n2C)nc2ccccc21	?	-99.8*	?	-43.8%	0.5%
C/C(=N\NC(=O)c1cccc(N/N=C(\C)c2cc(O)ccc2O)c1)c1cc(O)ccc1O	?	-78.0*	0.0%	-58.9%	-1.1%
Cc1ccc(NC(=O)COC(=O)CCc2c(C)nc3nc(N)nn3c2C)cc1C	9.4%	-8.7	-9.9%	32.2%	?
CCN1/C(=C/c2cc[n+](C)cc2)C=Cc2cc(C)ccc21	5.01µM*	-99.9*	5.01µM*	-10.0%	4.2%
Cc1cc(C)c(NC(=O)Cn2c(=O)n(CCC(C)C)c(=O)c3cccnc32)c(C)c1	/	8.1	-24.1%	/	0.2%
Cc1nnc(NC(=O)c2cccc(S(=O)(=O)N(C)c3cccc(Cl)c3)c2)s1	5.0%	-11.5	-16.7%	-25.8%	0.0%
CCOc1ccc(N(CC(=O)Nc2cccc(N(C)S(C)(=O)=O)c2)S(=O)(=O)c2ccccc2)cc1	?	-64.0*	16.1%	-0.7%	-6.8%
COc1ccc(-c2cn3nc(N4CCCC(C(=O)Nc5cc(C)cc(C)c5)C4)sc3n2)cc1 (stereo unspecified)	/	0.0	21.7%	/	-3.0%
Cc1ccccc1OCCC(=O)OCC(=O)NC1CCS(=O)(=O)C1 (stereo unspecified)	5.1%	16.1	-19.7%	-19.7%	-10.0%
CN(c1cccc(Cl)c1)S(=O)(=O)c1cccc(C(=O)Nc2ccc3c(c2)CCC3)c1	6.31µM*	-87.2*	-11.0%	-37.7%	1.7%
OC(CN1CCN(Cc2ccccc2)CC1)Cn1c2ccccc2c2ccccc21 (stereo unspecified)	11.2µM*	-27.7	-19.0%	177.0%	-7.7%
CCOC(=O)c1ccccc1NC(=O)Cn1c(=O)n(-c2ccc(CC)cc2)c(=O)c2c(C)c(C(=O)N(C)C)sc21	/	?	-10.6%	/	0.0%
Cn1cnc([N+](=O)[O-])c1Sc1nc(N)nc2c1ncn2C1CC(O)C(CO)O1 (stereo unspecified)	?	-82.2*	?	/	/
COc1ccc(Nc2nc(N)nc(CN3CCC(C)CC3)n2)cc1	0.0%	-91.1*	7.5%	-26.1%	-0.6%
CCc1cc2c(=O)n(Cc3ccco3)c(SCC(=O)NCC3CCCO3)nc2s1 (stereo unspecified)	10µM*	?	25.1µM*	27.1%	-4.1%
COc1ccccc1OCCn1c(NC(=O)c2ccccc2Cl)nc2ccccc21	/	31.3	31.5%	/	-5.1%
CC(=O)Nc1ccc2nc(SCCOc3ccccc3)sc2c1	/	-78.2*	10.1%	/	18.8%
COc1cccc(NC(=O)Cn2c(=O)n(-c3ccccc3)c(=O)c3sccc32)c1	29.1%	-24.0	1.4%	-17.7%	-0.2%
COc1ccc(Cl)cc1Nc1nc(C)cc(=O)[nH]1	10µM*	40.0	-13.6%	-7.4%	-0.2%
N#Cc1ccc(C(c2nnnn2C2CCCC2)N2CCC(Cc3ccccc3)CC2)cc1 (stereo unspecified)	-2.1%	-90.5*	-11.1%	-17.9%	-14.3%
Cc1ccc(N2CCN(C(=O)c3cnn(-c4ccc(C)c(C)c4)c3C3CCNCC3)CC2)c(C)c1	/	-97.0*	-12.7%	/	4.4%
CC1(C(=O)NS(=O)(=O)c2ccccc2Cl)CCN1C(=O)Cc1ccc(Cl)cc1Cl (stereo unspecified)	/	-9.1	15.2%	/	/
Cc1[nH]c2ccc(-c3n[nH]c(=S)n3Cc3ccccc3)cc2c1C	-3.3%	-17.0	-15.9%	11.2µM*	-1.1%
CC(/C=N/NC(=O)Cn1cnc2ccccc21)=C\c1ccccc1	-5.2%	-70.0*	-8.2%	-11.3%	-12.2%
Cc1cccc(N2CCN(C(c3ccccc3)c3nnc(-c4ccccc4Cl)o3)CC2)c1C (stereo unspecified)	/	3.2	-7.3%	/	15.9%
SMILES	HCV inhibitor	HCMV inh	FMDV antiviral	AmpC inh no detg	AmpC inh detg
CCOc1c(Br)cc(/C=N\NC(=O)c2ccccc2)cc1OC	?	-62.5*	-28.5%	-53.8%	-1.2%
CCCc1nn(C)c(C(=O)Nc2cccc(Cl)c2)c1Cl	?	-64.0*	-18.8%	-18.9%	-8.4%
Cc1oc(-c2ccccc2F)nc1CS(=O)(=O)CC(=O)N1CCOCC1	0.6%	-1.1	-0.9%	?	?
CCCCn1c(=N)n(CC(O)COc2ccccc2)c2ccccc21 (stereo unspecified)	?	14.0	?	25.6%	-3.5%
O=C(CCN1N=C(c2ccccc2)CCC1=O)NC1CCCC1	4.8%	-14.9	-10.4%	-8.8%	1.7%
O=[N+]([O-])c1cc(C(F)(F)F)ccc1NCCCCNS(=O)(=O)c1ccc(Cl)cc1	?	-73.4*	?	-8.8%	-11.4%
C/C=C(/C)C(=O)OC1c2c(ccc3ccc(=O)oc23)OC(C)(C)C1OC(=O)/C(C)=C\C (stereo unspecified)	-49.1%	-22.8	28.2µM*	42.5%	14.4%
COc1cc(/C=C2\SC(=S)N(CC(=O)Nc3ccc(O)cc3)C2=O)cc(OC)c1OC	-1.9%	-75.3*	-5.5%	?	3.8%
CCOC(=O)N1CCN(C(=O)CN(c2cccc(C)c2)S(=O)(=O)c2ccccc2)CC1	-2.8%	-6.1	-0.3%	73.9%	?
CCN(CC)S(=O)(=O)c1cccc(-c2nnc(SCCCC(=O)c3ccccc3)o2)c1	15.8µM*	-23.6	?	2.4%	0.6%
O=C(OCn1ncc(Cl)c(Cl)c1=O)c1ccc(F)cc1	/	/	/	-14.3%	-13.3%
COc1ccc(C(=O)N(C)CCCC2CCCC2)cc1OC1CCN(C(C)C)CC1	?	-7.8	2.4%	0.1%	1.6%
Cc1ccccc1Oc1cc(-n2ncc(Cl)c(Cl)c2=O)ncn1	?	-105.3*	4.47µM*	-15.9%	-21.7%
Cc1ccc(S(=O)(=O)Nc2cccc(C(=O)NCc3cccnc3)c2)cc1F	?	-30.2	-4.6%	-16.6%	1.3%
C[C@H](CO)N1C[C@H](C)[C@@H](CN(C)S(C)(=O)=O)Oc2ccc(NS(=O)(=O)c3cn(C)cn3)cc2C1=O	20.2%	-11.7	-5.7%	-5.1%	/
CC(C)c1[nH]nc2c1C(c1ccccc1)NC2=O (stereo unspecified)	/	10.7	/	/	/
CCc1cccc(NC(=O)C2CCN(c3ncnc4sc(C)c(C)c34)CC2)c1	11.2µM*	-39.2	?	-14.3%	/
O=C(N/N=C/c1cccs1)c1c[nH]c2ccccc12	12.8%	78.8	41.8%	-33.5%	?
Cc1cccc(-c2nnc(SCCC(=O)N3CCOCC3)o2)c1	25.1%	?	-19.5%	11.5%	-6.2%
COc1ccc(-c2coc3c(C(=O)Nc4cc(OC)c(OC)c(OC)c4)cccc23)c(C)c1	/	-64.9*	?	/	/
O=[N+]([O-])c1cc(C(F)(F)F)ccc1Cl	?	-69.2*	-15.8%	-8.4%	-1.7%
CC(C)=CCCC1(C)C=Cc2c(O)c3c(c(CC=C(C)C)c2O1)OC12C(=CC4CC1C(C)(C)OC2(C/C=C(/C)C(=O)O)C4=O)C3=O (stereo unspecified)	/	/	5.62µM*	/	/
O=C(Nn1c(Cc2ccccc2)nc2ccccc2c1=O)c1c(O)c2cccc3c2n(c1=O)CCC3	-10.2%	-65.8*	-28.2%	-11.9%	4.5%

Screening data from PubChem.
